Assay results taken from ChEMBL document CHEMBL1201862, “PubChem BioAssay data set” (2004).
Among all 400,000 compounds or so, about 2,100 (0.53%) were called active. Roughly 14% stayed inconclusive and do not appear here. This is one part of a sample in which actives are shown more often than they occur. How the calls were made is not given here.

target: Ataxin-2 (Homo sapiens) (UniProt Q99700); assay: qHTS for Inhibitors of ATXN expression.; format: functional
Sequence (Q99700 whole entry): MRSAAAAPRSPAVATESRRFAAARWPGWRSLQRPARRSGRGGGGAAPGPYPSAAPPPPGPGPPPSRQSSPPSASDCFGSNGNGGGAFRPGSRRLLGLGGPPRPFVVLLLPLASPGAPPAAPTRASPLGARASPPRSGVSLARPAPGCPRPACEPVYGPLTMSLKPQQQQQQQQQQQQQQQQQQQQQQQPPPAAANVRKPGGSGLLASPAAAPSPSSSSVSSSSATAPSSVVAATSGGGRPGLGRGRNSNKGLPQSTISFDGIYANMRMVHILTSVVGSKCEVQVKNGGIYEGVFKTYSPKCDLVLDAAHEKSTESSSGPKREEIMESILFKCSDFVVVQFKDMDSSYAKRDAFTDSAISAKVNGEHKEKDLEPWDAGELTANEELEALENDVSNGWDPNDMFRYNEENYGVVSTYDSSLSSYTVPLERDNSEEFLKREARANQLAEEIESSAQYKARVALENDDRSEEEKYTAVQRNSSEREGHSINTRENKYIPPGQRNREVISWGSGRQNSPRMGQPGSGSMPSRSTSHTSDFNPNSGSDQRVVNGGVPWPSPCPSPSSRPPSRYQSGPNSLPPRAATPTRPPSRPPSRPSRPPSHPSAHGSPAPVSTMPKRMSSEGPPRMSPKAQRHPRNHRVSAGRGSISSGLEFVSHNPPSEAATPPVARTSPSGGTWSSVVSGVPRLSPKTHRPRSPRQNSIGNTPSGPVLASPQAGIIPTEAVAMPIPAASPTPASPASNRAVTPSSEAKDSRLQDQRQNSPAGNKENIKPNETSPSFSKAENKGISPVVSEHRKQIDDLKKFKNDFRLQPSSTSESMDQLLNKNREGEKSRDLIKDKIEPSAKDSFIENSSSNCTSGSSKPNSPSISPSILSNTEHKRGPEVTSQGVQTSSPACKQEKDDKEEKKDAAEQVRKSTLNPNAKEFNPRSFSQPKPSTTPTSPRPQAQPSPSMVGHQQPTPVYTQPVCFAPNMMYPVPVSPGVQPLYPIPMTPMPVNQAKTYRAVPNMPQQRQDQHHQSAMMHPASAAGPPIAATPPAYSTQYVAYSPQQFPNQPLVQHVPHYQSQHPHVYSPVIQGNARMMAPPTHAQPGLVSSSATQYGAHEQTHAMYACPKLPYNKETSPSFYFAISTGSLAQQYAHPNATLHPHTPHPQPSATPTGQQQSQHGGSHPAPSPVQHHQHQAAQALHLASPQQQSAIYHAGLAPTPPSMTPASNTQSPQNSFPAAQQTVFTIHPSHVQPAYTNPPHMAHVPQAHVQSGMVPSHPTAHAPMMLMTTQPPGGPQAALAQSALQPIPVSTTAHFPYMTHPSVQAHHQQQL

Compound	Potency
Cc1ccc(C(=O)NNC(=O)c2cc3ccccc3cc2O)cc1	inactive
CC(C)(C)c1ccc(C2Sc3ccccc3NC3=C2C(=O)c2ccccc23)cc1 (stereo not drawn)	39.8 µM (active)
CC(=O)Oc1ccc(N2C(=O)c3cccc4c([N+](=O)[O-])ccc(c34)C2=O)cc1	inactive
O=C(C[C@H]1C[C@H](C(=O)N2CCOCC2)[C@@]2(CCC3CCCC3)c3[nH]c4cc(-c5ccco5)ccc4c3CCN2C1=O)NCCN1CCOCC1	35.5 µM (active)
Cc1cc(-c2nc3cccnc3s2)ccc1NS(=O)(=O)c1cccs1	inactive
Clc1cccc(-c2nc(NCCCN3CCOCC3)c3ccccc3n2)c1	inactive
O=[N+]([O-])c1ccc(S(=O)(=O)c2ccccc2)nc1	5.62 µM (active)
Cc1cccc(NC(=O)c2sc3nc4c(c(-c5ccco5)c3c2N)CCC4)c1	inactive
COc1cccc(C(=O)/C=C/c2ccc(OCC#N)c(OC)c2)c1	31.6 µM (active)
COC(=O)c1c(NC(=O)c2ccc(S(=O)(=O)N3CCCCC3C)cc2)sc2c1CCN(C(C)C)C2 (stereo not drawn)	inactive
CC(C)(C)c1nc2ccccc2c2nnc(SCC(=O)Nc3nc4ccccc4s3)n12	35.5 µM (active)
C/C(=N\NC(=O)COc1ccccc1-c1ccccc1)c1ccccn1	6.7 µM (active)
CCN=C(S)NCc1ccc2[nH]c(C)cc2c1	inactive
Cc1ccc(NC(=O)N(CCC#N)Cc2ccccc2)cc1	inactive
CCc1nc2c(OCCC3CCCCC3)cccn2c1N(C)C(=O)C(C)C	35.5 µM (active)
COC(=O)[C@@]1(Cc2ccc(F)cc2)[C@H]2c3cc(C(=O)N4CCCC4)n(CC4CC4)c3C[C@H]2CN1C(=O)c1ccccc1	39.8 µM (active)
Cn1c(N)c(C(=O)COC(=O)c2ccccc2C(=O)c2ccc(Cl)c([N+](=O)[O-])c2)c(=O)n(C)c1=O	20 µM (active)
Cc1cccc2c1-c1sc(C(=O)Nc3nccs3)cc1CO2	inactive
CCOC(=O)C1CCCc2c1[nH]c1ccc(Cl)cc21 (stereo not drawn)	inactive
COc1cc(C2CC(=O)N(Cc3ccc(F)cc3)c3ccccc3S2)cc(OC)c1OC (stereo not drawn)	28.2 µM (active)

Compound	Potency
CCOC(=O)CNc1c(-c2ccc(Cl)cc2)nc2cnccn12	inactive
O=C(Cn1c(=O)oc2ccc(Cl)cc21)NC1CCCCC1	inactive
COc1ccc(CSc2nc3ccncc3n2Cc2nc(-c3ccc(OC)c(OC)c3)oc2C)cc1	39.8 µM (active)
C=C(C)CN=C(S)NN=C1c2ccccc2-c2ccccc21	inactive
C=CCN1C=C/C(=C\C=C(C#N)C#N)c2ccccc21	6.7 µM (active)
CC(=O)Nc1ccc(/C(C)=N/Nc2nc(Nc3ccccc3)nc(N3CCOCC3)n2)cc1	inactive
CCOC(=O)c1c(N=C(S)Nc2ccccc2)sc2c1CCN(CC)C2	inactive
Cc1[nH]n(-c2ccccc2)c(=O)c1N=Nc1nccs1	39.8 µM (active)
Cc1onc(-c2c(Cl)cccc2Cl)c1C(=O)NNC(=O)c1c(-c2c(Cl)cccc2Cl)noc1C	inactive
N#CC(C#N)=c1ccc2c(c1)NC1(CCCCC1)N=2	12.6 µM (active)
O=C(N/N=C/c1ccc(N2CCOCC2)cc1)c1ccc(NS(=O)(=O)c2cccs2)cc1	inactive
COCCCN=C(S)NCCNc1nc2c(C)c(C)ccc2cc1C#N	inactive
Cc1nc2ccccc2c2oc(C(=O)N3CCC(N4CCCCC4)CC3)cc12	5.62 µM (active)
CCCCc1c(-c2ccccc2OC)ncn1CCc1cccc(Cl)c1	31.6 µM (active)
CC(C)Cc1ccc(C(C)/C=C2/CCC(CN3CCCCC3)C2=O)cc1 (stereo not drawn)	35.5 µM (active)
Cc1cc(N2CCOCC2)nc2ccc(NC(=O)CCC(=O)N3CCCC(C)C3)cc12 (stereo not drawn)	inactive
CC(=O)Nc1ccc(NC(=O)CSc2ccc3nnc(CCNC(=O)c4ccccc4)n3n2)cc1	inactive
CC1CN(C(S)=Nc2ccc(Cl)cc2)CC(C)O1 (stereo not drawn)	inactive
COc1ccc(C=Cc2ccc3ccccc3n2)c(OC)c1	inactive
O=C(NCCO)Nc1ccc2nsnc2c1	inactive

Compound	Potency
CSc1cccc(NC(=S)N(CCCN2CCCC2)Cc2cccn2Cc2ccc(Cl)cc2)c1	31.6 µM (active)
CCSc1nnc(NC(=O)c2ccccn2)s1	25.1 µM (active)
O=CN/C=C/c1cc(O)ccc1O	35.5 µM (active)
CC(=O)Nc1ccc(C2=NN(c3ccccc3)C(c3cccs3)C2)cc1 (stereo not drawn)	inactive
COc1ccc(CC(=O)N2CCN(c3ccccc3)CC2)cc1	inactive
COc1cc(/C=C2/C(=N)N3C(SC)=NSC3=NC2=O)ccc1OC(=O)c1ccco1	inactive
CCN(CC(=O)Nc1ccc(NC(C)=O)cc1)C(=O)CSC(=S)N1CCCC1	3.55 µM (active)
NC(=O)C[n+]1cccc(C(=O)Nc2ccccc2)c1	inactive
Cc1cc2c(cc1C)C(=O)C(=O)N2	inactive
O=C(/C=C/Sc1ccccc1)c1ccccc1	15.8 µM (active)
COc1cc(/C=C/c2nc3ccccc3s2)cc(OC)c1O	inactive
Cc1ccc(C)c(Nc2nc3nonc3nc2Nc2cccc(C)c2C)c1	10 µM (active)
CCC(C)Sc1nc(O)c2cnn(-c3ccc(F)cc3)c2n1 (stereo not drawn)	inactive
O=C(O)/C=C/c1cn(Cc2ccccc2)nc1-c1cccs1	inactive
O=C1Cc2ccccc2C(=O)N1Cc1cccc(Cl)c1	inactive
O=C(c1ccccc1)c1ccc(OCC(O)CNCc2ccc(F)cc2)cc1 (stereo not drawn)	inactive
N#CCc1nc(C(c2ccccc2)c2ccccc2)no1	inactive
Cc1c(-c2ccccc2)c(=O)oc2c(CN3CCOCC3)c(O)ccc12	inactive
